bovine MsrA act: bovine methionine sulfoxide reductase A activation. AID 602163. purified bovine MsrA, absorbance read-out. activation, % at 10.6 µM. hit rate 0.3% among 360,000; in the data active means activation above about 7.5%;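 further: 0% = vehicle and 100% = reference activator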
rCAG binder: r(CAG) repeat RNA binding. TO-PRO-1 dye displacement fluorescence. inhibition, % at 3 µM. hit rate 1.3% among 370,000. AID 651821;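 active means inhibition above the plate cutoff, the mean of all test compounds on that plate plus 3 SD, cut at about 35% in these data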;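 further: 0% = DMSO alone and 100% = 100 µM mitoxantrone as full dye displacement; higher means more dye released from RNA so lower well fluorescence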
MsrA inh: inhibitors of bovine MsrA | hit rate 0.75% among 360,000 | inhibition, % at 15.5 µM | purified bovine MsrA, absorbance read-out; in the data active means inhibition above about 4.5%;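 further: 0% = vehicle wells with enzyme and 100% = reference inhibitor wells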
sPLA2-III inh: Inhibits HGIII-sPLA2 liposome hydrolysis, primary screen | Q9NZ20 | QFRET BODIPY PC-A2 liposome hydrolysis, fluorescence | inhibition, % at 12.2 µM | hit rate 0.56% among 370,000;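 active means inhibition above mean plus 3 SD of compounds lying within the high and low control bounds, cut at about 19% in these data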;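 further: 0% = median of test compound wells and 100% = no enzyme DMSO wells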
Target sequence (Q9NZ20 whole entry, looked up): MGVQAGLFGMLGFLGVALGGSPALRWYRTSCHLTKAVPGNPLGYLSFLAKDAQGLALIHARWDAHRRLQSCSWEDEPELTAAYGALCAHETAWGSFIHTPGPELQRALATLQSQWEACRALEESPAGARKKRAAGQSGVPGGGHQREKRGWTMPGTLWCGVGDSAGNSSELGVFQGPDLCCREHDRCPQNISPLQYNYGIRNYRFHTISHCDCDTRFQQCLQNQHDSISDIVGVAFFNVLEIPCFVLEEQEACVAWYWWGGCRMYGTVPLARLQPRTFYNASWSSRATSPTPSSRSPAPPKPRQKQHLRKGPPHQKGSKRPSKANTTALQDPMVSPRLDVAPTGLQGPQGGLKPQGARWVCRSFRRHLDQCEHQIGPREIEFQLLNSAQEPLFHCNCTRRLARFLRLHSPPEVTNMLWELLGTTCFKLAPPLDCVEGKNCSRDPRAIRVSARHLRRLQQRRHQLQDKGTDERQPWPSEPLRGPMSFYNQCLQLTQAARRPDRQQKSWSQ
rCAG binder conf: r(CAG) RNA repeat binding, confirmation | shares compounds with rCAG binder | TO-PRO-1 dye displacement fluorescence | inhibition, % at 3 µM | hit rate 70% among 4,300 | AID 652065;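 active means inhibition above a per-plate cutoff, the mean inhibition of sample wells plus 3 SD, cut at about 35% in these data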;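 further: loss of TO-PRO-1 fluorescence as compound displaces dye from 1x1 AA loop RNA; 0% = DMSO only wells and 100% = 100 µM mitoxantrone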
DNA CAG counter: DNA CAG dye complex inhibition counter-screen | inhibition, % at 3 µM | hit rate 94% among 4,300 | d(CAG) DNA oligo TO-PRO-1 dye displacement, fluorescence | shares compounds with rCAG binder | AID 652068;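 active means inhibition above its plate's cutoff, the mean test-well inhibition plus 3 SD, cut at about 4.8% in these data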;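 further: 0% = DNA dye mix with DMSO and 100% = 100 µM mitoxantrone; hits displace the dye from DNA and so lower well fluorescence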
Numbers without * were called inactive; / = not tested or not shown. Hits are enriched below; roughly 2.8% of the tested compounds scored in any of these assays.

SMILES	bovine MsrA act	rCAG binder	MsrA inh	sPLA2-III inh	rCAG binder conf	DNA CAG counter
COc1ccc(CCCC(=O)Nc2cc(C)ccc2OC)cc1	-0.8	-2.8	0.2	-2.5	/	/
CC1(C(=O)NS(=O)(=O)c2ccc(F)cc2F)CCN1C(=O)c1ccccc1CCc1ccccc1 (stereo not drawn)	-1.0	50.8*	0.6	-14.2	42.5*	10.2*
COc1cc(C)c(C(=O)Oc2cc(C)c(C(=O)O)c(O)c2C)c(O)c1C	-2.7	86.7*	-0.4	-59.8	83.6*	51.7*
Brc1cccc(-c2nc3ccc(Br)cn3c2Cc2ccccc2)c1	-1.3	48.7*	-0.4	-23.9	11.6	6.2*
O=S(=O)(Nc1ncnc2c1oc1ccccc12)c1ccc(Cl)s1	-0.3	35.7*	-0.6	-10.7	17.4	3.0
COc1ccc(/C=N/NC(=O)c2cc[n+]([O-])cc2)cc1OC	-3.4	/	/	/	/	/
CC(=O)N1N=C(c2ccc3ccccc3c2)OC1(C)C	-3.1	-4.1	0.4	-6.1	/	/
CCCc1cc(=O)[nH]c(SCC(=O)Nc2nc3ccc(OCC)cc3s2)n1	-5.1	49.5*	-0.4	-12.2	40.4*	12.3*
O=[N+]([O-])c1ccc2nc(NS(=O)(=O)c3ccccc3[N+](=O)[O-])sc2c1	-5.8	40.5*	2.9	-18.5	39.4*	12.1*
COCc1nnc(NC(=O)c2ccc(S(=O)(=O)N3CCCc4ccccc43)cc2)o1	-3.6	24.7	-0.1	-11.1	/	/
COc1cc(/C=C2\C(=O)NN(c3ccccc3)C2=O)ccc1OCC(N)=O	/	2.4	0.3	-5.0	/	/
CC1=NN(c2nc(-c3ccc(Cl)cc3)cs2)C(=O)C1	-3.7	57.9*	0.1	-0.5	73.4*	39.1*
CCN(CC)S(=O)(=O)c1ccc(NC(=O)COC(=O)c2cc(S(=O)(=O)Nc3ccc(OC)cc3)ccc2O)cc1	-1.3	36.1*	-0.3	-45.5	60.8*	25.9*
Cc1cccc(NC(=O)C(C)OC(=O)c2ccccc2NS(=O)(=O)c2cc(C)c(C)c([N+](=O)[O-])c2)c1 (stereo not drawn)	-3.4	10.2	-0.4	-7.4	/	/
CCC(Sc1nc(C)cc(=O)[nH]1)C(=O)Nc1nc(-c2ccccc2)cs1 (stereo not drawn)	-1.3	48.5*	-0.1	-4.9	60.1*	22.6*
O=C(N/N=C/c1ccco1)c1cc(=O)[nH]c2ccccc12	-5.2	4.1	2.0	1.4	/	/
O=C1CCCC2=C1C(c1cn(-c3ccccc3)nc1-c1cccs1)c1c([nH]c(=O)[nH]c1=O)N2 (stereo not drawn)	-2.3	39.1*	-0.5	-4.0	26.9	15.3*
COc1ccc(S(=O)(=O)N2CCOCC2)cc1NC(=O)Cc1coc2cc(C)c(C)cc12	-4.8	15.2	-1.7	-7.4	/	/
COc1cc(NS(=O)(=O)c2ccc(N/C=C(\C=O)c3nc4ccccc4o3)cc2)nc(OC)n1	-0.3	35.1*	1.6	-21.0	38.7*	11.4*
CCOC(=O)c1sc(N2C(=O)C(O)=C(C(=O)c3ccc(C)o3)C2c2ccc(OC)c(OC)c2)nc1C (stereo not drawn)	-2.9	32.8	0.2	-7.3	/	/
Cc1cc2nc3n(c2cc1C)CC1CC(C(=O)NCc2cccc(Br)c2)N(C)C31 (stereo not drawn)	-1.9	-2.9	-0.9	-1.2	/	/
O=C(Nc1nnc(C2CC2)o1)c1ccc(S(=O)(=O)N2CCCc3ccccc32)cc1	-0.7	35.6*	-0.5	-11.3	31.6	11.0*
O=C(Nc1cccc(Br)c1)c1ccc2nc(N3C(=O)CCC3=O)sc2c1	-2.8	44.0*	-0.4	-19.5	27.4	9.7*
CN(CC(=O)NCCc1ccccc1)S(=O)(=O)c1cccs1	-11.5	-2.6	-1.3	2.5	/	/
COc1cc([C@@H]2CC=C(C(=O)O)[C@H](c3ccc(C)cc3)N2S(=O)(=O)c2ccc(C)cc2)cc(OC)c1OC	-0.3	34.9*	-0.3	-3.3	42.1*	8.6*
SMILES	bovine MsrA act	rCAG binder	MsrA inh	sPLA2-III inh	rCAG binder conf	DNA CAG counter
CNC(=O)C(Sc1nc(C)nc2c1oc1ccccc12)C(C)=O (stereo not drawn)	-1.5	-1.6	3.6	12.5	/	/
CCCn1nc([N+](=O)[O-])c(C(C#N)c2nc3ccccc3s2)c(Cl)c1=O (stereo not drawn)	-7.2	88.2*	3.9	-16.2	82.6*	46.0*
Cc1cccc(NC(=O)CN2C(=O)S/C(=C\c3ccc(O)c([N+](=O)[O-])c3)C2=O)c1	-2.9	83.0*	4.3	-4.0	57.1*	20.3*
O=C(N/N=C/c1ccccc1C(=O)O)c1cc(-c2ccc3c4c(cccc24)CC3)n[nH]1	-3.6	58.2*	0.4	-14.5	62.4*	23.7*
O=C(O)c1ccccc1-n1ncc2c1/C(=C/c1ccc(Cl)cc1)CC2	/	38.2*	2.7	0.8	34.2	10.6*
COc1ccccc1Nc1c2ccccc2nc2ccccc12	-1.9	2.9	1.1	11.5	/	/
CC1C(=O)CC(c2ccccc2)N(C)C1c1ccccc1 (stereo not drawn)	-9.3	-1.1	0.2	2.7	/	/
Cc1nonc1C(=O)N/N=C/c1ccc(O)c(O)c1	-3.4	1.8	3.7	-2.1	/	/
Cc1ccccc1C(=O)Nc1nnc(-c2ccco2)o1	-1.6	-0.6	0.5	-2.0	/	/
COc1cc(NC(=O)c2cccs2)ccc1NC(=O)c1ccco1	3.0	8.4	2.3	3.3	/	/
CC(C)(C)OC(=O)N1CCC(c2cc(=O)n3[nH]cc(C(=O)NC4CCCC4)c3n2)CC1	-11.5	54.7*	-1.4	-23.9	48.5*	12.8*
O=C(Nc1cc(Cl)ccc1C(=O)O)c1ccc(CN2C(=O)c3ccccc3C2=O)cc1	-0.4	59.3*	0.4	-14.5	84.7*	72.0*
Cc1ccc2[nH]c3c(=O)n(CCN4CCNCC4)cnc3c2c1	0.2	0.3	0.6	0.3	/	/
O=C(Cn1cc(COc2ccc(Cl)c(Cl)c2)nn1)NS(=O)(=O)c1ccccc1C(F)(F)F	-1.2	59.5*	1.7	-45.8	63.3*	15.7*
O=C(Cn1cc(COc2ccc(-n3cccc3)cc2)nn1)NS(=O)(=O)c1ccccc1C(F)(F)F	-2.6	64.0*	-1.7	-35.5	65.4*	18.2*
Cc1ccc2c(NC(=S)NC(=O)c3ccccc3)cccc2n1	-5.1	7.5	-0.1	-5.0	/	/
COc1ccc(CC(=O)OCC(=O)NCC2CCCO2)cc1OC (stereo not drawn)	-3.2	0.7	-0.9	8.6	/	/
Cc1ccc(-c2nc3ccccc3c(=O)n2NC(=O)COc2ccccc2)cc1	-2.3	1.7	-0.9	-5.8	/	/
O=C(COC(=O)c1c2c(nc3ccccc13)/C(=C/c1ccco1)CC2)NC1CCCC1	-4.3	67.7*	1.6	-4.8	60.0*	34.0*
O=C(Nc1cc(S(=O)(=O)Nc2ccccc2F)ccc1Cl)c1ccc(F)cc1F	-3.0	46.6*	-0.1	-5.1	41.8*	12.6*
NC(=O)C1(C(N)=O)OC1c1ccccc1 (stereo not drawn)	-3.3	0.6	-1.2	-1.1	/	/

Source: PubChem (The Scripps Research Institute Molecular Screening Center)
